We go through 13 compounds from PubChem BioAssay.

Assay [1] in a line: resazurin metabolic signal in HepG2 cells – cell-based, resazurin fluorescence, 24 h, PK04 Diversity Set, profiling panel (AID 1172). Also: test concentration not given here. As to conditions: HepG2 viability, higher = more signal. (Alamar Blue is a resazurin reagent that responds to reducing activity.)
Assay [2] is described as follows: budding yeast growth changes without added modifier – OD600, strain BY4716, 24 h, basal condition, primary screen (AID 1173). The following applies: S. cerevisiae BY4716 growth, OD600, 24 h; higher = more signal, called active from +8 up or from −8 down.
Assay [3] is described as follows: viability profiling in MM1S myeloma cells – cell-based, resazurin fluorescence, basal, 24 h, PK04 Diversity Set, profiling panel (AID 1174).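 Also: MM1S multiple myeloma cell line; test concentration not given here.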 As to conditions: higher = more signal, called active from +8 up or from −8 down.
Assay [4] deals with Dihydroorotate dehydrogenase (quinone), mitochondrial (Plasmodium falciparum (isolate 3D7)) (UniProt Q08210). Nature of the assay: inhibition of P. falciparum DHODH – biochemical, C-terminal His tag, absorbance 600 nm, primary screen (AID 1175).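 Also: recombinant parasite enzyme with a five histidine tag at its C terminus; test concentration not given here.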 The following applies: PfDHODH enzyme, DCIP absorbance 600 nm; higher = more signal, called active from +8 up or from −8 down.
A short description of assay [5]: inhibition of PAO1 biofilm formation – strain PAO1, LB-PBS medium, absorbance 600 nm, primary screen (AID 1176). Also: test concentration not given here. The following applies: P. aeruginosa PAO1 growth/biofilm, A600, 12 h; higher = more signal.
Assay [6] is described as follows: growth modulation of vineyard yeast isolate – strain RM11-1a, OD600, basal, 24 h, primary screen (AID 1177).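 Also: cultures grown under basal conditions with no added stressor; test concentration not given here.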 The following applies: S. cerevisiae RM11-1a growth, OD600, 24 h; higher = more signal, called active from +8 up or from −8 down.
Assay [7] in a line: growth of efflux-deficient E. coli DRC39 – strain DRC39, OD650, 24 h, E. coli filamentation inducers, primary screen (AID 1178).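 Also: growth measured as culture turbidity by optical density at 650 nm; test concentration not given here.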 The following applies: E. coli DRC39 acrAB, higher = more signal, called active from +8 up or from −8 down.
The nature of assay [8]: growth of efflux-deficient E. coli DRC39 – strain DRC39, OD650, 48 h, E. coli filamentation inducers, primary screen (AID 1179).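 Also: screen aims at cell division blockers that make cells filament.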 As to conditions: E. coli DRC39 delta-acrAB growth, higher = more signal, called active from +8 up or from −8 down.
A short description of assay [9]: viability profiling in RPMI8226 myeloma cells – cell-based, resazurin fluorescence, basal, 24 h, PK04 Diversity Set, profiling panel (AID 1180).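 Also: RPMI8826 multiple myeloma cell line at 5000 cells per well; test concentration not given here.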 As to conditions: higher = more signal.
The target in assay [10] is E3 ubiquitin-protein ligase XIAP (Homo sapiens) (UniProt P98170). Nature of the assay: small molecules binding XIAP protein – biophysical, small-molecule microarray, fluorescence 635 nm, primary screen (AID 1181).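 Also: score merges 667 nm emission and signal to noise over triplicate slides.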 As to conditions: higher = more signal.

Activity calls are given as the source filed them. Unless noted, no rule for the calls is given here.

Dihydroorotate dehydrogenase (quinone), mitochondrial (Plasmodium falciparum (isolate 3D7)), sequence (Q08210 whole entry, looked up): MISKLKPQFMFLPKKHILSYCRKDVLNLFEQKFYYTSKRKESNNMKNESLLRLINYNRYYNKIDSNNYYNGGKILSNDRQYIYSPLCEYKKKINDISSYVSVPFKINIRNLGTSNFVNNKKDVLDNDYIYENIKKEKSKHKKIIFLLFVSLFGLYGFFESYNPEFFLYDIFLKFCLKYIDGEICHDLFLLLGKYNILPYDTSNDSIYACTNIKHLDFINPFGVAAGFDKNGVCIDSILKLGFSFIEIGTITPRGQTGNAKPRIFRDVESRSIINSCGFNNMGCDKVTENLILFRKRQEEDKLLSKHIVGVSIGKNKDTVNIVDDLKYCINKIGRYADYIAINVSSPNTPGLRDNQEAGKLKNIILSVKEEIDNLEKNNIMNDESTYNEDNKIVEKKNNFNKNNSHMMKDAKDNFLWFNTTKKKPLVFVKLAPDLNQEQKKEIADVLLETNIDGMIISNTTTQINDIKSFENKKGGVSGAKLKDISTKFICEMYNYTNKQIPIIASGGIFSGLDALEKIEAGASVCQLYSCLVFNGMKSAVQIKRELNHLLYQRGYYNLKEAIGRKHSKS
E3 ubiquitin-protein ligase XIAP (Homo sapiens), sequence (P98170 whole entry, looked up): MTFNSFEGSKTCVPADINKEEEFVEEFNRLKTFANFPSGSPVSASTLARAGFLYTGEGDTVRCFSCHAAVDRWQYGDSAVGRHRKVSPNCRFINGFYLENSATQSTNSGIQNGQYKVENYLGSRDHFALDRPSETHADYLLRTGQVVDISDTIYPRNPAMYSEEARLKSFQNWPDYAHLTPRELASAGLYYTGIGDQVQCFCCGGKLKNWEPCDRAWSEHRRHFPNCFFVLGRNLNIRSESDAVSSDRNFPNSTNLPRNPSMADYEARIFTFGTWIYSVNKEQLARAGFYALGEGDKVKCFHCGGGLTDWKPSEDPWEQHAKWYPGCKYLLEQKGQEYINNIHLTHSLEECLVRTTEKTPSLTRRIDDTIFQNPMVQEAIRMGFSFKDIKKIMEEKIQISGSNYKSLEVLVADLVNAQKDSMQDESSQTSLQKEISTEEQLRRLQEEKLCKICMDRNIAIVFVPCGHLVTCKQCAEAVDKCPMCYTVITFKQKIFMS

In the case of `CC(CCN1CCc2nc(-c3ccccc3)c(-c3ccccc3)cc2C1)=NOC[C@@H](O)[C@H]1O[C@@H]2OC(C)(C)O[C@@H]2[C@H]1O`, the z-score in assay [1] is -0.31; in assay [2] it was -3.84 (inactive); in [3], -1.06 (inactive); in [5], 0.359 (inactive); in assay [6], -0.187 (inactive); in assay [7], 1.39 (inactive). Moreover, the z-score was 0.431 (inactive) in assay [8] and -0.776 in assay [9]. For the same compound, the composite z-score in [4] is -0.897 (inactive); in assay [10], 0.145.
On to `C[C@@H](c1ccccc1)N1C(=O)[C@H]2[C@H]3[C@H](O)[C@H](O)CC(=NOCc4ccccc4)[C@H]3CC[C@H]2C1=O`, for which the z-score was -0.137 in assay [1]; -0.18 (inactive) in assay [2]; -1.03 (inactive) in assay [3]; -0.179 (inactive) in assay [5]; 0.783 (inactive) in [6]; 0.273 (inactive) in [7]. Moreover, the figures for the z-score in assay [8] and in assay [9] were 1.12 (inactive) and 0.76, respectively. Besides, the composite z-score in assay [4] was -0.964 (inactive); in assay [10], -0.184.
In the case of `CC(C)=CCCC(C)=CCON=C1C[C@@H](O)[C@@H](O)[C@@H]2[C@@H]3C(=O)N(C(C)(C)C)C(=O)[C@@H]3CC[C@H]12`, the z-score in assay [1] is -0.369; in [2], -0.352 (inactive); in assay [3], -0.274 (inactive); in assay [5] it was 0.152 (inactive); in assay [6], -0.264 (inactive); in [7], 0.27 (inactive). Further, the z-score was 0.612 (inactive) in assay [8] and -0.245 in [9]. Besides, the composite z-score in assay [4] is -0.108 (inactive); in assay [10], -0.172.
For `CO[C@H]1COC(=O)CCC[C@@H](C)[C@H](OC)COC(=O)[C@@H]2CCCN2C(=O)CC=C[C@@H]1C`, the z-score in [1] is -0.145; in assay [2], -0.723 (inactive); in assay [3], 0.435 (inactive); in assay [5] it was -1.04 (inactive); in [6], -1.04 (inactive); in assay [7], -0.367 (inactive). In addition, the z-score in assay [8] was -0.459 (inactive); in assay [9] it was 0.826. The composite z-score was -0.44 (inactive) in assay [4] and -0.135 in assay [10].
For `O=C1C[C@@H](O)[C@@H](O)[C@@H]2[C@@H]3C(=O)N(c4cccc(Oc5ccccc5)c4)C(=O)[C@@H]3CC[C@H]12`, the z-score in [1] is 0.0515; in assay [2] it was 0.251 (inactive); in [3] it was 0.0257 (inactive); in assay [5] it was -0.601 (inactive); in [6] it was 0.132 (inactive); in assay [7], -0.539 (inactive). The results for the z-score in [8] and in [9] were -0.389 (inactive) and 0.0381, respectively. Besides, the composite z-score in assay [4] was 0.0371 (inactive); in assay [10] it was -0.0448.
Consider `CC(C)(C)N1C(=O)[C@H]2[C@H]3[C@H](O)C=CC(=O)[C@@H]3CC[C@H]2C1=O`, for which the z-score in assay [1] was 0.136; in assay [2], 1.48 (inactive); in assay [3], 0.469 (inactive); in [5], -0.118 (inactive); in [6], 0.846 (inactive); in [7] it was -0.278 (inactive). The z-score in assay [8] was -0.231 (inactive); in assay [9], 0.467. Moreover, the composite z-score in [4] was 0.237 (inactive); in assay [10], -0.102.
For `COC(=O)[C@H](C)NC(=O)CCC1CC(OC(=O)NCc2ccc3c(c2)OCO3)CC2(CCCC(COC(=O)NCC3CCCCC3)O2)O1` (stereo not given in full), the z-score in [1] is 0.635; in assay [2], 0.415 (inactive); in assay [3], 0.138 (inactive); in assay [5], -0.388 (inactive); in [6], 1.13 (inactive); in [7], 0.49 (inactive). The z-score in assay [8] is 0.139 (inactive); in assay [9], -0.119. Moreover, the composite z-score is 0.981 (inactive) in [4] and 0.104 in assay [10].
For the compound `C[C@H](ON=C1[C@H]2CCn3c(=O)n(-c4ccccc4)c(=O)n3[C@H]2[C@H](O)[C@@H]2O[C@H]12)c1cn([C@H](CO)Cc2ccccc2)nn1`, the z-score in assay [1] is -0.189; in assay [2] it was -0.145 (inactive); in assay [3] it was -0.489 (inactive); in assay [5], 0.0282 (inactive); in assay [6], -1.09 (inactive); in [7], 0.571 (inactive). Moreover, the z-score in assay [8] was 0.223 (inactive); in [9] it was -0.226. Also, the composite z-score in assay [4] is -1.29 (inactive); in assay [10], -0.106.
On to `CCOC(=O)[C@H](CC(C)C)NC(=O)CCC1CC(OC(=O)NCCc2ccc(F)cc2)CC2(CCCC(COC(=O)NCC(c3ccccc3)c3ccccc3)O2)O1` (stereo not given in full), for which the z-score in [1] was 0.184; in assay [2], -0.227 (inactive); in assay [3] it was -0.345 (inactive); in assay [5], 0.013 (inactive); in assay [6], 0.126 (inactive); in assay [7], 0.113 (inactive). Further, the values for the z-score in [8] and in assay [9] were -1.1 (inactive) and 0.465, respectively. The composite z-score in assay [4] is 0.0649 (inactive); in [10] it was -0.0994.
As to `CO[C@@H]1COC(=O)[C@H](CCSC)NC(=O)CC=C[C@@H](C)COC(=O)[C@H](C)NC(=O)CC=C[C@H]1C`, the z-score in assay [1] was 0.356; in assay [2] it was -1.15 (inactive); in assay [3], 0.457 (inactive); in assay [5], -0.838 (inactive); in [6], -0.224 (inactive); in assay [7], 0.916 (inactive). Further, the z-score in [8] was 0.577 (inactive); in [9], 0.693. The composite z-score is 0.262 (inactive) in assay [4] and -0.324 in [10].
In the case of `CCOC(=O)[C@H](CC(C)C)NC(=O)CCC1CC(OC(=O)NCCc2ccc(F)cc2)CC2(CCCC(COC(=O)NCC3CCCCC3)O2)O1` (stereo not given in full), the z-score in assay [1] was 1.1; in assay [2], 0.776 (inactive); in assay [3] it was 0.0789 (inactive); in [5] it was 0.201 (inactive); in assay [6], -0.547 (inactive); in [7], -0.0313 (inactive). Also, the z-score in assay [8] is -1.02 (inactive); in [9], 0.738. Moreover, the composite z-score was -0.161 (inactive) in assay [4] and -0.153 in assay [10].
Take `COC(=O)[C@@H]1CC[C@H](C)[C@@H](c2ccc(C)cc2)N1C(=O)c1ccc(C=NOC[C@@H](C)[C@H](OCc2ccccc2)C(C)C)cc1`: the z-score in assay [1] is -0.625; in [2] it was -2.56 (inactive); in [3], -0.795 (inactive); in assay [5], -1.16 (inactive); in assay [6], -2.18 (inactive); in assay [7] it was 0.413 (inactive). The z-score was -1.07 (inactive) in [8] and -0.987 in assay [9]. The composite z-score in assay [4] is -0.869 (inactive); in assay [10], -0.135.
As to `CCOC(=O)[C@H](CC(C)C)NC(=O)CCC1CC(OC(=O)NCc2cccc3ccccc23)CC2(CCCC(COC(=O)NCc3cccc(C(F)(F)F)c3)O2)O1` (stereo not given in full), the z-score in assay [1] is -0.189; in assay [2], -0.31 (inactive); in assay [3] it was 0.0223 (inactive); in assay [5] it was 0.687 (inactive); in [6], 0.388 (inactive); in assay [7] it was 0.939 (inactive). Also, the z-score in [8] was 1.08 (inactive); in assay [9], 0.639. Also, the results for the composite z-score in [4] and in assay [10] were -0.161 (inactive) and -0.206, respectively.
